# Assay results taken from PubChem BioAssay (NCI).
# About 83,000 compounds went through this panel and 20% of them were active in at least one assay; those are over-represented in the sample as a whole.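 The endpoint reported here, percent growth, reads 100 for growth as untreated, 0 for no net growth and -100 for all cells dead.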 Unmarked numbers belong to inactive results. Calls of active or inactive are those of the source.
# Test system: IGROV1 ovarian
# Assay: NCI-60 one-dose screen, 48 h (100 = growth as untreated, 0 = no growth, -100 = all killed)
# Conditions: 10 µM unless noted
# Experimental: Growth inhibition of the IGROV1 human tumor cell line is measured as a screen for anti-cancer activity. Cells are grown in 96 well plates and exposed to the test compound for 48 hours. Compounds are tested at a single concentration, which is 10^-5 M for most compounds. The reported endpoint is percent growth (GI% or GIPRCNT), where numbers from 0 - 100% represent growth inhibition, and numbers from -100% - 0 represent cell death. For example, a value of 40 represents 60% growth inhibition. A value of 0 means no net growth occurred over the course of the experiment. A value of -40 indicates 40% of cells at the beginning of the experiment died by the end of the experiment. A value of -100 means all cells are dead at the end of the experiment.
# NCI-60 Human Tumor Cell Lines Screen was performed using the standard one-dose NCI protocol, which is described in more detail at https://dtp.cancer.gov/discovery_development/nci-60/default.htm.
# Compounds with GIPRCNT values below 10 were considered active. Activity score was based on GIPRCNT using the following formula: […]
# Score is 0 for GIPRCNT values of 100 or above, 50 for GIPRCNT values of 0, and 100 for GIPRCNT values of -100.
row,SMILES,growth
1,COc1ccc(-n2nc(C)c3c(Nc4ccc(NC(=O)Nc5c(Cl)cccc5Cl)cc4)ncnc32)cc1,71.7%
2,CCOc1nc(-c2ccccc2)cc2c(O)c(C(=O)O)[nH]c(=O)c12,96.1%
3,Oc1ccc(N=Cc2ccccc2O)cc1,90.2%
4,CC(C)CSc1nc(N)nc2c1ncn2C1OC(CO)C(O)C1O (stereo not given),93.4%
5,O=S(=O)(Nc1ccc(NS(=O)(=O)c2ccccc2)c(Cl)c1)c1ccccc1,98.6%
6,O=C(N/N=C/c1c[nH]c2ccccc12)c1cc(-c2ccccc2)on1,87.2%
7,Cc1nc2c3c(-c4ccccc4)c(-c4ccccc4)oc3ncn2n1,94.7%
8,C=CCSSc1ncnc2c1ncn2C1OC(CO)C(O)C1O (stereo not given),34.9%
9,Cn1c(=O)c2c(nc3n(-c4ccc(Cl)cc4Cl)c(Sc4nc(-c5ccccc5)c(C#N)c(=O)[nH]4)cn23)n(C)c1=O,55.6%
10,O=C1Nc2ccc(Br)cc2C12Oc1ccccc1C1CC(c3ccc(F)cc3)=NN12 (stereo not given),72.8%
11,O=C1/C(=C/N2N=C(c3ccc4ccccc4c3)CC2c2ccccc2O)SC(=S)N1c1cccnc1 (stereo not given),26.4%
12,CCOC(=O)c1cc(C(=O)c2ccc(O)c(O)c2)n2ccc(-c3ccn4c(C(=O)c5ccc(O)c(O)c5)cc(C(=O)OCC)c4c3)cc12,87.4%
13,CCCc1cc(=O)n2c(C(=O)Nc3cccc(C(=O)OCC)c3)c(C(=O)Nc3ccc(F)cc3)sc2n1,42.2% [30 µM]
14,COc1cc2c(cc1-c1c(C)noc1C)ncc1nc(C3CCCC3)n([C@H](C)COC(F)F)c12,42.1%
15,CC(C)n1c(/C=C/[C@@H](O)C[C@@H](O)CC(=O)O)c(-c2ccc(F)cc2)c2ccccc21,34.3%
16,CC(O)CN1CC(O)=C(c2nc3ccccc3s2)C1=N (stereo not given),99%
17,COc1ccc(C2C(C#N)=C(N)Oc3n[nH]c(-c4cccs4)c32)cc1I (stereo not given),91.2%
18,O=[N+]([O-])c1ccc(Nc2nc(NCCN3CCOCC3)ncc2[N+](=O)[O-])cc1,81%
19,O=C(C(=O)c1ccc2c(c1)OCO2)c1ccc2c(c1)OCO2,124%
20,Cc1cc(N2CCCCC2)nc(NC2CCCC(Nc3ccnc4cc(Cl)ccc34)C2)n1 (stereo not given),-33% (active)

row,SMILES,growth
1,Cc1ccc(NS(=O)(=O)c2ccc(-c3cnc(C4CC4)o3)cc2)cc1C,29.5%
2,CN(C)S(=O)(=O)c1cccc(-c2nc3sc4c(c3c(=O)[nH]2)CCCC4)c1,32.1%
3,N#CN1CCC[C@H]1C(=O)N1CCc2c(-c3[nH]nc4ncccc34)cccc21,17.1%
4,O=C1c2ccccc2C(=O)c2c(N=Nc3[nH]c(=S)[nH]c3O)cccc21,27%
5,CCc1nnc(CNc2ccc(Cl)cc2)o1,105%
6,O=C1/C(=C/c2ccccc2)SC(=S)N1CCc1ccc(O)cc1,82.3%
7,CCOC(=O)c1sc(Nc2ccc(Cl)cc2)nc1C,19.3%
8,COc1cc(/C=C/c2cc(/C=C/c3ccc(O)c(OC)c3)n(-c3c(Cl)cccc3Cl)c(=O)n2)ccc1O,33.5%
9,COc1ccc(O)c(N=Nc2nccs2)c1,70.2%
10,COc1cc(Nc2cc(C)nc(N3CCN(c4ccnc5cc(Cl)ccc45)CC3)n2)cc(OC)c1,-22.9% (active)
11,NCCNc1nc(Nc2ccc(-c3nc4ccccc4[nH]3)cc2)c2cn[nH]c2n1,97.6%
12,FC(F)(F)Oc1ccc2nc3nc4ccc[nH]c4cc3c2c1,74.6%
13,CCOc1ccc(-n2nc(C(=O)Nc3ccccc3)nc2-c2cc(OC)c(OC)c(OC)c2)cc1,55.1%
14,CCOC(=O)n1cc(-c2nonc2-c2cn(C)c3ncccc23)c2ccccc21,54.2%
15,COc1cccc(-c2nc3sccn3c2-c2ccnc(NCCCNS(=O)(=O)c3cccc(Cl)c3)c2)c1,50.7%
16,COc1cccc(-c2nc3sccn3c2-c2ccnc(NCCCNS(=O)(=O)c3cccc(F)c3)c2)c1,27.7%
17,COc1ccc(CN2c3ccccc3Oc3ccccc32)cc1F,52.1%
18,C/C1=C\CC[C@@]2(C)O[C@H]2[C@H]2OC(=O)C(CN3CCN(CC4C(=O)O[C@H]5[C@H]4CC/C(C)=C/CC[C@@]4(C)O[C@@H]54)CC3)[C@@H]2CC1 (stereo not given in full),101%
19,O=C(/C=C/c1ccccc1)c1ccc(O)c(CN2CCN(c3cc4c(cc3F)c(=O)c(C(=O)O)cn4C3CC3)CC2)c1,28.7%
20,CCN(CC)c1ccc(/C=N\NC(=O)/C=C/C=C/c2ccc3c(c2)OCO3)c(O)c1,38.2%
